# Assay results: PubChem BioAssay (NCATS)
# A number with no mark means an inactive call. Records with an inconclusive call do not appear. Entries that show only a call come without a potency. Activity calls are given as the source filed them. The call rests on the fitted dose curve; in most records, active means well fitted curve in the direction sought with a large enough effect; inconclusive means small, poorly fitted or top-dose-only effect, or another doubt; inactive means no such curve, though single readings can be large; an effect the other way counts as inactive or inconclusive.
# What was measured:
# [1] = HepG2 viability counterscreen (readout 2: ATP content) against the NCATS DSHEA and TCM libraries (AID 1794840)
# Method in brief: (§1)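 HepG2 cells, 1,000/well, attached ~4 h, then exposed ~24 h at 37C to substances. Protease activity read by fluorescence of 25 uM GF-AFC (Ex/Em 380/510 nm) after 30 min; ATP then by CellTiter-Glo luminescence.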
# [2] = HepG2 viability counterscreen (readout 1: protease activity) against the NCATS DSHEA and TCM libraries (AID 1794841);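 further: cells exposed to compounds for about 24 h before the protease read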
# Method in brief: as §1
# [3] = target: Glutathione peroxidase 1 (Homo sapiens) (UniProt P07203); assay: Primary qHTS Assay for Inhibitors of Recombinant Selenoprotein Glutathione Peroxidase 1 (GPX1) (AID 1845191); further: nearly all actives have a fitted effect of over 65% in size
# Glutathione peroxidase 1 (Homo sapiens), sequence (P07203 whole entry, looked up): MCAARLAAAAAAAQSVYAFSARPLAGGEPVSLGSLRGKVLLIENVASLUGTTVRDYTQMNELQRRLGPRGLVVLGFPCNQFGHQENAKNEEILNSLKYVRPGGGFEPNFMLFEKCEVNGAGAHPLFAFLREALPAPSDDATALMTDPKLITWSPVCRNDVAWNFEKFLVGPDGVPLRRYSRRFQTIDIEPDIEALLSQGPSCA
# Method in brief: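 NADPH consumption tracked by fluorescence at 340/450 nm between t=0 and t=15 min, room temperature. Final mix: 10 nM GPX1, 100 nM glutathione reductase, 1 mM GSH, 0.5 mM NADPH, 0.5 mM cumene hydroperoxide, 0.01% BSA; 30 min compound–enzyme preincubation.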
# [4] = target: Phospholipid hydroperoxide glutathione peroxidase GPX4 (Homo sapiens) (UniProt P36969); assay: Primary qHTS Assay for Inhibitors of Recombinant Selenoprotein Glutathione Peroxidase 4 (GPX4) (AID 1845192); further: series mostly up to about 50 µM; nearly all actives have a fitted effect of over 65% in size
# Phospholipid hydroperoxide glutathione peroxidase GPX4 (Homo sapiens), sequence (P36969 whole entry, looked up): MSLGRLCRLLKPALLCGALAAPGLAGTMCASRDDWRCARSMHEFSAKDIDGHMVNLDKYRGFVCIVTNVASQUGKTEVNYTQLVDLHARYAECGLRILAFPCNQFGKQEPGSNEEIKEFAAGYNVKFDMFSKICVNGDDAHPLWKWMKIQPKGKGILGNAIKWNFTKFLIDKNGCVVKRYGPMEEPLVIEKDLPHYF
# Method in brief: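 NADPH consumption followed by fluorescence at 340/450 nm, t=0 and after 15 min at room temperature. Reaction started with cumene hydroperoxide (0.5 mM final) after 30 min compound–GPX4 preincubation; final 200 nM GPX4, 100 nM GR, 1 mM GSH, 0.5 mM NADPH.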
# [5] = target: Luciferin 4-monooxygenase (Photinus pyralis) (UniProt P08659); assay: Primary firefly luciferase (FLuc) qHTS assay for identification of artifact compounds. (AID 1845220); further: nearly all actives have a fitted effect of over 60% in size; further: potency means the concentration at half of the fitted maximal effect; on activity change, negative = inhibition: series mostly up to about 54 µM
# Method in brief: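 FLuc 10 nM; luciferin 10 uM; ATP 10 uM; Tris-acetate pH 7.6, Mg-acetate 10 mM; 15 min RT preincubation; 5 min reaction; luminescence.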
# [6] = test system: Nanoluciferase (engineered Oplophorus gracilirostris luciferase); assay: Primary Nanoluciferase (NLuc) qHTS assay for identification of artifact compounds. (AID 1845222);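 further: NLuc secreted into diluted conditioned medium of S16 cells; series mostly up to about 54 µM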
# Method in brief: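 NLuc from S16 cell medium (1:55) plus test compounds, 15 min, room temperature. Luminescence after Nano-Glo (1:100) addition, 5 min.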
# [7] = Primary redox qHTS assay for identification of artifact compounds. (AID 1845223)
# Method in brief: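 Redox-cycling detection via DTT (250 uM final) oxidation coupled to Amplex Red (25 uM)/HRP (250 mU/mL) in HBSS. 15 min preincubation plus 30 min after DTT, room temperature. Ex/Em 525/598 nm; 4-parameter Hill fit against DMSO and 10 uM DA3003.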
# [8] = target: Cytochrome P450 3A4 (Homo sapiens) (UniProt P08684); assay: qHTS for inhibitors of CYP3A4 against the NCATS DSHEA and TCM libraries (AID 1919971);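 further: inhibition lowers luminescence from luciferin made by CYP3A4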
# Cytochrome P450 3A4 (Homo sapiens), sequence (P08684 whole entry, looked up, canonical isoform): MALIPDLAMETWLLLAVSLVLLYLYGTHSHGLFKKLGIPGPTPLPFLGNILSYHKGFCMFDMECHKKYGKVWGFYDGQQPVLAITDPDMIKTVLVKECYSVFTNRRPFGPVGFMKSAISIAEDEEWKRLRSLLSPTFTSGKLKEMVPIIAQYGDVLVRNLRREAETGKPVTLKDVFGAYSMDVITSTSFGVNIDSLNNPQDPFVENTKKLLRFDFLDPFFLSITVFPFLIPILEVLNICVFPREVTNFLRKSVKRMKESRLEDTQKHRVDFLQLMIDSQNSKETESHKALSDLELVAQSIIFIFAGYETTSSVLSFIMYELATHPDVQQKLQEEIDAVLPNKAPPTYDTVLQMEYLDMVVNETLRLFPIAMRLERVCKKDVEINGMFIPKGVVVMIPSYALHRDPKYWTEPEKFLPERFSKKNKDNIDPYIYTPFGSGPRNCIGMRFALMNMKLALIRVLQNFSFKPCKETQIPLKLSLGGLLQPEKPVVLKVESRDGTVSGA
# Method in brief: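 Isoform-specific enzyme and substrate levels; enzyme-free wells as background. Reaction: 1x NADPH regenerating system, 30-45 min, room temperature, shielded from light; luminescent detection reagent added, 30 min.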
# [9] = target: Metallo-beta-lactamase type 2 (Klebsiella pneumoniae) (UniProt C7C422); assay: qHTS to identify inhibitors of the New Delhi Metallo-beta-lactamase (NDM): assay validation screen against the NCATS LOPAC Collection (AID 1794843);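 further: nitrocefin turnover by NDM-1 measured as 485 nm absorbance at plateau; series mostly up to about 38 µM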
# Metallo-beta-lactamase type 2 (Klebsiella pneumoniae), sequence (C7C422 whole entry, looked up): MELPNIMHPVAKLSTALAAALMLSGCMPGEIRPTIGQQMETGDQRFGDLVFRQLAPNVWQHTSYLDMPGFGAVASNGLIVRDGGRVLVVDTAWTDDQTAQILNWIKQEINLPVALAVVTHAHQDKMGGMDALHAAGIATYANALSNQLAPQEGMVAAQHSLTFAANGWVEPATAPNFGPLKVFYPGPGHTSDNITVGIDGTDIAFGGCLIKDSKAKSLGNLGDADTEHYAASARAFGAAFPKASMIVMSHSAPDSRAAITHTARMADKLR
# Method in brief: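 Nitrocefin hydrolysis (50 uM substrate stock) by NDM-1, 2 nM final, was followed by 485 nm absorbance after compound preincubation; buffer was 50 mM HEPES pH 7.0, 1 uM ZnSO4, 0.01% Tween20.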
# [10] = Primary fluorescence-based thiol-reactive (MSTI) qHTS assay for identification of artifact compounds. (AID 1845221); further: nearly all actives have a fitted effect of over 65% in size; further: potency means the concentration at half of the fitted maximal effect;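 on activity change, negative = thiol reactive: series mostly up to about 54 µM; thiol-reactive compounds lower the probe fluorescence signal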
# Method in brief: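 First, 4 uM MSTI in 2% DMSO/PBS pH 7.4 was dispensed; next, compounds were added; then plates sat 1 h at room temperature without light. Finally, emission at 598 nm was recorded.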
smiles,measurement,setting,value
CC1CC[C@]2(C(=O)O)CC[C@]3(C(=O)O)C(=CCC4[C@@]5(C)CC[C@H](OC6OC(C)C(O)C(OC7OC(CO)C(O)C(O)C7O)C6O)C(C)(C)C5CC[C@]43C)C2C1C (stereo not given in full),outcome,[1],inactive
same,outcome,[2],inactive
same,Potency,[3],inactive
same,Potency,[4],inactive
same,Potency,[5],inactive
same,Potency,[6],inactive
same,Potency,[7],inactive
same,outcome,[8],inactive
CC[C@]1(O)CC2CN(CCc3c([nH]c4ccccc34)[C@@](C(=O)OC)(c3cc4c(cc3OC)N(C)[C@H]3[C@@](O)(C(=O)OC)[C@H](OC(C)=O)[C@]5(CC)C=CCN6CC[C@]43[C@@H]65)C2)C1 (stereo not given in full),outcome,[9],inactive
same,Potency,[3],inactive
same,Potency,[4],inactive
same,Potency,[5],inactive
same,Potency,[10],inactive
same,Potency,[6],inactive
CC(C)=CCC[C@](C)(O[C@@H]1O[C@H](CO[C@@H]2O[C@H](CO)[C@@H](O)[C@H](O)[C@H]2O)[C@@H](O)[C@H](O)[C@H]1O)C1CC[C@]2(C)[C@@H]1[C@H](O)CC1[C@@]3(C)CC[C@H](O[C@@H]4O[C@H](CO)[C@@H](O)[C@H](O)[C@H]4O[C@@H]4O[C@H](CO)[C@@H](O)[C@H](O)[C@H]4O)C(C)(C)[C@@H]3CC[C@]12C (stereo not given in full),outcome,[1],inactive
same,outcome,[2],inactive
same,Potency,[4],inactive
same,"activity change, negative = inhibition",[5],-9.29% [at 11.6 µM]
same,"activity change, negative = thiol reactive",[10],44.5% [at 11.5 µM]
same,"activity, negative = inhibition",[6],0.108% [at 11.6 µM]
same,redox activity (% of DA3003),[7],5.05% [at 11.5 µM]
same,outcome,[8],inactive
C=CC(=O)Nc1cc(Nc2nccc(-c3c[nH]c4ccccc34)n2)c(OC)cc1N(C)CCN(C)C,Potency,[3],inactive
same,Potency,[4],inactive
same,Potency,[5],inactive
same,Potency,[10],1.68 µM (active)
same,Potency,[6],inactive
CC1(C)CCC2(C(=O)OC3OCC(O)C(O)C3O)CCC3(C)C(=CCC4C5(C)CC(O)C(OC6OC(COC7OCC(O)C(O)C7O)C(O)C(O)C6O)C(C)(C)C5CCC43C)C2C1 (stereo not given),Potency,[3],inactive
same,Potency,[4],inactive
same,outcome,[5],inactive [at 11.6 µM]
same,"activity change, negative = thiol reactive",[10],-15.2% [at 11.5 µM]
same,"activity, negative = inhibition",[6],0.507% [at 11.6 µM]
Cc1ccc(-c2c(C(=O)CF)n(CCCO)c3ncnc(N)c23)cc1,Potency,[3],inactive
same,Potency,[4],inactive
same,Potency,[5],inactive
same,Potency,[10],inactive
same,Potency,[6],inactive
Cc1ccccc1C#Cc1ccc(CCC(=O)O)cc1,Potency,[3],inactive
same,Potency,[4],inactive
same,Potency,[5],4.26 µM (active)
same,Potency,[10],inactive
CC(C)C(CO)Nc1nc(Nc2ccc(C(=O)O)c(Cl)c2)c2ncn(C(C)C)c2n1 (stereo not given),Potency,[3],inactive
same,Potency,[4],inactive
same,Potency,[5],inactive
same,Potency,[10],inactive
COC(=O)C1=C2Nc3ccccc3C23CCN2CCCC(C(C)O)(C1)C23 (stereo not given),Potency,[3],inactive
same,Potency,[4],inactive
same,Potency,[5],inactive
CC(=O)OC1C[C@@]2(C)[C@@H](CC[C@@H](C)[C@]23Cc2c(O)cc4c(c2O3)CNC4=O)C(C)(C)[C@@H]1O (stereo not given in full),Potency,[3],inactive
same,Potency,[4],inactive
same,Potency,[5],inactive
same,Potency,[10],inactive
same,Potency,[6],inactive
CC(=O)O[C@@](C)(C(=O)/C=C/C(C)(C)O)[C@H]1[C@H](O)C[C@@]2(C)[C@@H]3CC=C4[C@@H](C=C(O)C(=O)C4(C)C)[C@]3(C)C(=O)C[C@]12C,Potency,[3],inactive
same,Potency,[4],inactive
same,Potency,[5],inactive
same,Potency,[10],inactive
Cn1cc(S(=O)(=O)c2ccc(Cl)cc2)c2cccc(N3CCNCC3)c21,Potency,[3],inactive
same,Potency,[4],inactive
same,Potency,[5],inactive
same,Potency,[10],inactive
same,Potency,[6],inactive
CC(=O)NCC(=O)N1C2CCC1c1cc(Nc3ncc(C(F)(F)F)c(NC4CCC4)n3)ccc12 (stereo not given),Potency,[3],inactive
same,Potency,[4],inactive
same,Potency,[5],inactive
same,Potency,[10],inactive
same,Potency,[6],inactive
C#CCN(Cc1cc2c(=O)n(C)c(CN3CCN(C)CC3)nc2cc1Cl)c1ccc(C(=O)NCc2cccnc2)cc1,Potency,[3],inactive
same,Potency,[4],inactive
same,Potency,[5],inactive
same,Potency,[10],inactive
same,Potency,[6],inactive
O=C(CCc1ccccc1)N1CCC(O)(Cn2cnc3cc(Cl)ccc3c2=O)CC1,Potency,[3],inactive
same,Potency,[4],inactive
same,Potency,[5],inactive
same,Potency,[10],inactive
same,Potency,[6],inactive
OC[C@H]1O[C@@H](OC[C@H]2O[C@@H](OC/C=C/c3ccccc3)[C@H](O)[C@@H](O)[C@@H]2O)[C@@H](O)[C@@H]1O,outcome,[1],inactive
same,outcome,[2],inactive
same,Potency,[3],inactive
same,Potency,[4],inactive
same,Potency,[5],inactive
same,Potency,[10],10.3 µM (active)
same,Potency,[6],inactive
same,Potency,[7],inactive
same,outcome,[8],inactive
C=C1C(=O)OC2C1CCC(=C)C1CC(OC(C)=O)C(=C)C12 (stereo not given),Potency,[3],inactive
same,Potency,[4],inactive
same,Potency,[5],inactive
same,Potency,[10],18.9 µM (active)
CCS(=O)(=O)N1CCN(c2ccc(Nc3ncc(C(N)=O)c(NC4CC4)n3)cc2)CC1,Potency,[3],inactive
same,Potency,[4],inactive
same,Potency,[5],inactive
same,Potency,[10],2.99 µM (active)
same,Potency,[6],inactive
